Data on five compounds can be found in PubChem BioAssay.

Potency and affinity values are given separately. Activity calls are given as the source filed them. A call without a number means that no potency is given here. No rule for the calls is given here.

The nature of the first assay: A549 cell cytotoxicity, dose response, cytotoxicity control, plate reader, cherry-pick, antagonist series (AID 743412). Particulars: series mostly up to 26 µM.
As to `Nc1ccc(-c2nc3ccc(C(=O)O)cc3s2)cc1`, the compound was called inactive.

Take `COc1cccc(-c2ccc(C3[C@@H]4CN(C(=O)C5CC5)C[C@H]3N4)cc2)c1` (some centres undefined): the compound was classed as inactive. With `Cc1ccc2nc(-c3ccc(Br)cc3)cn2c1`, the compound was called inactive. On the same count and under the same terms, with `O=C(Nc1cccc(C(=O)O)c1)Nc1ccc2c(c1)OCO2` the entry was “inactive”.

A short description of another assay: toxicity toward HepG2 liver cells – cell-based, plate reader, cherry-pick, antagonist series, cytotoxicity control, dose response (AID 743416). Particulars: series mostly up to 26 µM.
Take `Nc1ccc(-c2nc3ccc(C(=O)O)cc3s2)cc1`: the compound was called inactive.

Turning to `COc1cccc(-c2ccc(C3[C@@H]4CN(C(=O)C5CC5)C[C@H]3N4)cc2)c1` (some centres undefined), the result was inactive. The same measure, in the same setting: with `Cc1ccc2nc(-c3ccc(Br)cc3)cn2c1` the entry was “inactive”; with `Cn1nnnc1Sc1ncnc2scc(-c3cccc(Br)c3)c12`, “inactive”; with `O=C(Nc1cccc(C(=O)O)c1)Nc1ccc2c(c1)OCO2`, “inactive”.
